Compound in the experiment: Nc1nc2c(ncn2[C@@H]2O[C@H](COP(=O)(O)OP(=O)(O)OP(=O)(O)O)[C@@H](O)[C@H]2O)c(=O)[nH]1 [guanosine triphosphate]
As to the kind of experiment: NP40-soluble protein abundance relative to vehicle (solubility fold change) (ratio); higher = more soluble protein in presence of GTP. Here is the method:
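Solubility proteome profiling in Jurkat crude lysate. Lysate was treated with Mg-GTP (0.1-10 mM) for 10 min at room temperature and 3 min at 37 °C, then solubilised with 0.8% NP40 and benzonase, followed by ultracentrifugation. Proteins were quantified by TMT10 LC-MS/MS; the value is the NP40-soluble abundance relative to the NP40-processed vehicle, from 3 independent experiments.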

± gives the standard deviation of the averaged measurements. The full data set covers some 5,400 targets. This sample favours those with the largest changes.

Chain of UniProt P62195 (P62195 whole entry): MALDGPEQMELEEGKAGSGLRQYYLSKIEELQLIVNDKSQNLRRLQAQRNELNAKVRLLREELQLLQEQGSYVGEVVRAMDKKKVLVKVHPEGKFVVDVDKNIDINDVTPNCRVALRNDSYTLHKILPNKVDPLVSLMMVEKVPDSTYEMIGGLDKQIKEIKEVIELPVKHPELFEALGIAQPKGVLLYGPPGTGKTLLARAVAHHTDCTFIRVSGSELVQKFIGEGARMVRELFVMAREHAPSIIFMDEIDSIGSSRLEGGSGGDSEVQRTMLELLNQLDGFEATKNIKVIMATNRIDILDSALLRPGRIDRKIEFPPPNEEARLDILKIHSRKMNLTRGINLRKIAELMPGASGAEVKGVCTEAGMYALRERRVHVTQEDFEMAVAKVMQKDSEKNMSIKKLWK
Chain of UniProt P80217 (P80217 whole entry): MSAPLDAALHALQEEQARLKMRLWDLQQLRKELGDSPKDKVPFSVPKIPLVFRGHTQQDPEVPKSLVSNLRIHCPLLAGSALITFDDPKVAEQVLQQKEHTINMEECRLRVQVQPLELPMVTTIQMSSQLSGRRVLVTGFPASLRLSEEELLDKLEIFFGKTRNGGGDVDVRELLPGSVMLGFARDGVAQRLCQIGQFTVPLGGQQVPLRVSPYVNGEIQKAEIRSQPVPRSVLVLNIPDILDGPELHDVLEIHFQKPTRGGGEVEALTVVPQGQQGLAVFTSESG
Chain of UniProt Q5JTZ9 (Q5JTZ9 whole entry): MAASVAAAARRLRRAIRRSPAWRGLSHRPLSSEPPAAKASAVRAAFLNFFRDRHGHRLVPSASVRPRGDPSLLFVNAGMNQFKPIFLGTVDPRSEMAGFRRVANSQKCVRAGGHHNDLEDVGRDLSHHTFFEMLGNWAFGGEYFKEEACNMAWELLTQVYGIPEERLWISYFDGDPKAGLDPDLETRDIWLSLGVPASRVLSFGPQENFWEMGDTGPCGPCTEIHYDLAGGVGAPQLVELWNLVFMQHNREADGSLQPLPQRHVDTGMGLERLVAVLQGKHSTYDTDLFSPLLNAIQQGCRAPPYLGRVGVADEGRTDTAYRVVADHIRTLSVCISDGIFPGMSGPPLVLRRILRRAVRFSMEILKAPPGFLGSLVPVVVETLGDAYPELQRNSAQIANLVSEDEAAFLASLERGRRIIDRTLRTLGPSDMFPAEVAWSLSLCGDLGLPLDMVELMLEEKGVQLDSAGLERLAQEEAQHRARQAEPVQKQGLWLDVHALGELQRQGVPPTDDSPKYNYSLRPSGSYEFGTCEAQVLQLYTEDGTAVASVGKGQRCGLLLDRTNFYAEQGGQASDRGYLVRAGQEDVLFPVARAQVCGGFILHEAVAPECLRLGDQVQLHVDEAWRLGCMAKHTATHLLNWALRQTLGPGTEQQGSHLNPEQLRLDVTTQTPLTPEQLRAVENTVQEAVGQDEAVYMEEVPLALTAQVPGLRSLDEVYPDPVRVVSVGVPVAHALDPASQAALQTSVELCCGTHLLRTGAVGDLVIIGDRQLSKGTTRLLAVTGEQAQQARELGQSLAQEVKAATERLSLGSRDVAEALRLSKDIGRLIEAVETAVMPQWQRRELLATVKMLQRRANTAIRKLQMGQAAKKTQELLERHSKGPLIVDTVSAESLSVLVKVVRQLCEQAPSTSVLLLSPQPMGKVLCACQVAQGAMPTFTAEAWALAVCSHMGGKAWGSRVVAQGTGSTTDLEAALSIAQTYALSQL

In the case of UniProt P80217|P80217-2, the NP40-soluble protein abundance was found to be 0.97 ± 0.043 (concentration: 0.1mM); 1.01 ± 0.063 (concentration: 0.5mM); 0.926 ± 0.044 (concentration: 1mM); 0.902 ± 0.076 (concentration: 2mM); 0.877 ± 0.059 (concentration: 4mM); 0.911 ± 0.067 (concentration: 6mM). The NP40-soluble protein abundance reads like this: (concentration: 8mM) 0.934 ± 0.052; (concentration: 10mM) 0.938 ± 0.051.

For the target AARS2 (UniProt Q5JTZ9), the NP40-soluble protein abundance stood at 1.13 ± 0.043 (concentration: 0.1mM); 1.02 ± 0.046 (concentration: 0.5mM); 0.989 ± 0.052 (concentration: 1mM); 0.998 ± 0.059 (concentration: 2mM); 0.98 ± 0.06 (concentration: 4mM); 0.948 ± 0.04 (concentration: 6mM). In addition, the NP40-soluble protein abundance is 0.925 ± 0.03 (concentration: 8mM) and 0.925 ± 0.045 (concentration: 10mM).

On to UniProt P62195, for which the NP40-soluble protein abundance is, setting by setting: (concentration: 0.1mM) 1.03 ± 0.069; (concentration: 0.5mM) 1.08 ± 0.12; (concentration: 1mM) 1.04 ± 0.14; (concentration: 2mM) 1.07 ± 0.17; (concentration: 4mM) 1.06 ± 0.15; (concentration: 6mM) 1.08 ± 0.19. The NP40-soluble protein abundance (concentration: 8mM) was determined as 1.06 ± 0.16 and the NP40-soluble protein abundance (concentration: 10mM) was determined as 0.977 ± 0.15.

With P62158 (UniProt P0DP23), the NP40-soluble protein abundance by setting is: (concentration: 0.1mM) 0.715 ± 0.11; (concentration: 0.5mM) 0.763 ± 0.14; (concentration: 1mM) 0.991 ± 0.17; (concentration: 2mM) 1.12 ± 0.19; (concentration: 4mM) 1.09 ± 0.21; (concentration: 6mM) 1.15 ± 0.24. Also, the NP40-soluble protein abundance reads like this: (concentration: 8mM) 0.939 ± 0.14; (concentration: 10mM) 1.14 ± 0.11.

Consider UniProt P62805, for which the NP40-soluble protein abundance stood at 0.891 ± 0.063 (concentration: 0.1mM); 0.855 ± 0.058 (concentration: 0.5mM); 0.972 ± 0.027 (concentration: 1mM); 0.963 ± 0.053 (concentration: 2mM); 1.08 ± 0.048 (concentration: 4mM); 1.22 ± 0.054 (concentration: 6mM). The NP40-soluble protein abundance reads like this: (concentration: 8mM) 1.2 ± 0.067; (concentration: 10mM) 1.76 ± 0.14.

Values taken from the supplement of paper PMC6411743.
